# Changes are numbered by the printed parent chain.
# Experiments:
# Test in all cases: PBM; 200 nM protein, PBS
# Settings in all cases: dsDNA, one strand shown
# VENTX [1] = biological target: T1, VENTX (Homo sapiens, UniProt O95231 78-163, R121Q)
# T1 sequence: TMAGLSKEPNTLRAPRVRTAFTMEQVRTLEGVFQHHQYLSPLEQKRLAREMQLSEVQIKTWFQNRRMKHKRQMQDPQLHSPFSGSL
# VENTX [2] = biological target: T2, VENTX (Homo sapiens, UniProt O95231 78-163)
# T2 sequence: T1 sequence with Q44R
# VENTX [3] = biological target: T3, VENTX (Homo sapiens, UniProt O95231 78-163, Y115F)
# T3 sequence: T1 sequence with Y38F, Q44R
# NKX2-6 [4] = biological target: T4, NKX2-6 (Homo sapiens, UniProt A6NCS4 118-204)
# T4 sequence: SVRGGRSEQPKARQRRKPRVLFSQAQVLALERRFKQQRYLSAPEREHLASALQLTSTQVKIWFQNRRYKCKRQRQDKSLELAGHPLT
# NKX2-6 [5] = biological target: T5, NKX2-6 (Homo sapiens, UniProt A6NCS4 118-204, F151L)
# T5 sequence: T4 sequence with F34L
# HOXD13 [6] = biological target: HOXD13 (Homo sapiens, UniProt P35453 263-343, T313R)
# Chain of HOXD13 (Homo sapiens, UniProt P35453 263-343, T313R) (P35453 263-343 T313R): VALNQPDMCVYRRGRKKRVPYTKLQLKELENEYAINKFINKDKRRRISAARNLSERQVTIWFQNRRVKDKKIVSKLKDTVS
# HOXD13 [7] = biological target: HOXD13 (Homo sapiens, UniProt P35453 263-343)
# Chain of HOXD13 (Homo sapiens, UniProt P35453 263-343) (P35453 263-343): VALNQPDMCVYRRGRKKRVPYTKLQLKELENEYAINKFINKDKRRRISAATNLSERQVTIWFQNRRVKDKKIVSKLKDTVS
# HOXD13 [8] = biological target: HOXD13 (Homo sapiens, UniProt P35453 263-343, T313A)
# Chain of HOXD13 (Homo sapiens, UniProt P35453 263-343, T313A) (P35453 263-343 T313A): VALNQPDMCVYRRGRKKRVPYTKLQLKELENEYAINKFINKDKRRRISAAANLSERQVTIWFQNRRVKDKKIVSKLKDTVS
# HOXA2 [9] = biological target: HOXA2 (Homo sapiens, UniProt O43364 129-215, R185T)
# Chain of HOXA2 (Homo sapiens, UniProt O43364 129-215, R185T) (O43364 129-215 R185T): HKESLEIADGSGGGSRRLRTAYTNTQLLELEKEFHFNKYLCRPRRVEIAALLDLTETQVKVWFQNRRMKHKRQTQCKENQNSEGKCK
# HOXA2 [10] = biological target: HOXA2 (Homo sapiens, UniProt O43364 129-215, R185K)
# Chain of HOXA2 (Homo sapiens, UniProt O43364 129-215, R185K) (O43364 129-215 R185K): as the sequence (O43364 129-215 R185T) above, with T57K counted along it
# HOXA2 [11] = biological target: HOXA2 (Homo sapiens, UniProt O43364 129-215, Y150S)
# Chain of HOXA2 (Homo sapiens, UniProt O43364 129-215, Y150S) (O43364 129-215 Y150S): as the sequence (O43364 129-215 R185T) above, with Y22S, T57R counted along it
# HOXA2 [12] = biological target: HOXA2 (Homo sapiens, UniProt O43364 129-215)
# Chain of HOXA2 (Homo sapiens, UniProt O43364 129-215) (O43364 129-215): as the sequence (O43364 129-215 R185T) above, with T57R counted along it
# HOXB6 [13] = biological target: HOXB6 (Homo sapiens, UniProt P17509 132-218, K202E)
# Chain of HOXB6 (Homo sapiens, UniProt P17509 132-218, K202E) (P17509 132-218 K202E): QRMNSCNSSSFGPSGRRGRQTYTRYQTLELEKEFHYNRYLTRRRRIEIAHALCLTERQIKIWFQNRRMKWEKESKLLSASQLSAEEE
# ALX1 [14] = biological target: ALX1 (Homo sapiens, UniProt Q15699 118-204, L144V)
# Chain of ALX1 (Homo sapiens, UniProt Q15699 118-204, L144V) (Q15699 118-204 L144V): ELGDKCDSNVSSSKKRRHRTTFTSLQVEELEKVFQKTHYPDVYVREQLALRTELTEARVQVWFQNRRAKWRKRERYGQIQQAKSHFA
# ALX3 [15] = biological target: ALX3 (Homo sapiens, UniProt O95076 139-225, N203Q)
# Chain of ALX3 (Homo sapiens, UniProt O95076 139-225, N203Q) (O95076 139-225 N203Q): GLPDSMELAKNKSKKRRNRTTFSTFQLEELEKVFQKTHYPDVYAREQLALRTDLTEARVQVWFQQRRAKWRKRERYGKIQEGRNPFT
# ALX1 [16] = biological target: ALX1 (Homo sapiens, UniProt Q15699 118-204, L144R)
# Chain of ALX1 (Homo sapiens, UniProt Q15699 118-204, L144R) (Q15699 118-204 L144R): as the sequence (Q15699 118-204 L144V) above, with V27R counted along it
# ALX3 [17] = biological target: ALX3 (Homo sapiens, UniProt O95076 139-225)
# Chain of ALX3 (Homo sapiens, UniProt O95076 139-225) (O95076 139-225): as the sequence (O95076 139-225 N203Q) above, with Q65N counted along it
# ALX3 [18] = biological target: ALX3 (Homo sapiens, UniProt O95076 139-225, L168Q)
# Chain of ALX3 (Homo sapiens, UniProt O95076 139-225, L168Q) (O95076 139-225 L168Q): as the sequence (O95076 139-225 N203Q) above, with L30Q, Q65N counted along it
# ALX3 [19] = biological target: ALX3 (Homo sapiens, UniProt O95076 139-225, L168V)
# Chain of ALX3 (Homo sapiens, UniProt O95076 139-225, L168V) (O95076 139-225 L168V): as the sequence (O95076 139-225 N203Q) above, with L30V, Q65N counted along it
# ALX1 [20] = biological target: ALX1 (Homo sapiens, UniProt Q15699 118-204)
# Chain of ALX1 (Homo sapiens, UniProt Q15699 118-204) (Q15699 118-204): as the sequence (Q15699 118-204 L144V) above, with V27L counted along it
# ALX3 [21] = biological target: ALX3 (Homo sapiens, UniProt O95076 139-225, N203S)
# Chain of ALX3 (Homo sapiens, UniProt O95076 139-225, N203S) (O95076 139-225 N203S): as the sequence (O95076 139-225 N203Q) above, with Q65S counted along it
# HOXB6 [22] = biological target: HOXB6 (Homo sapiens, UniProt P17509 132-218)
# Chain of HOXB6 (Homo sapiens, UniProt P17509 132-218) (P17509 132-218): as the sequence (P17509 132-218 K202E) above, with E71K counted along it
sequence,measurement,setting,value
ACGCCGCC,binding signal,VENTX [1],"8.33 upbm affinity estimate (log intensity, higher = more binding, comparable within an allelic series)"
same,binding signal,VENTX [2],"8.43 upbm affinity estimate (log intensity, higher = more binding, comparable within an allelic series)"
same,binding signal,VENTX [3],"8.35 upbm affinity estimate (log intensity, higher = more binding, comparable within an allelic series)"
same,binding signal,NKX2-6 [4],"9.13 upbm affinity estimate (log intensity, higher = more binding, comparable within an allelic series)"
same,binding signal,NKX2-6 [5],"9.22 upbm affinity estimate (log intensity, higher = more binding, comparable within an allelic series)"
CCGGGACC,binding signal,VENTX [1],"8.02 upbm affinity estimate (log intensity, higher = more binding, comparable within an allelic series)"
same,binding signal,VENTX [2],"8.2 upbm affinity estimate (log intensity, higher = more binding, comparable within an allelic series)"
same,binding signal,VENTX [3],"7.98 upbm affinity estimate (log intensity, higher = more binding, comparable within an allelic series)"
same,binding signal,HOXD13 [6],"9.46 upbm affinity estimate (log intensity, higher = more binding, comparable within an allelic series)"
same,binding signal,NKX2-6 [4],"9.14 upbm affinity estimate (log intensity, higher = more binding, comparable within an allelic series)"
same,binding signal,HOXD13 [7],"9.43 upbm affinity estimate (log intensity, higher = more binding, comparable within an allelic series)"
same,binding signal,HOXD13 [8],"9.37 upbm affinity estimate (log intensity, higher = more binding, comparable within an allelic series)"
same,binding signal,NKX2-6 [5],"9.26 upbm affinity estimate (log intensity, higher = more binding, comparable within an allelic series)"
CACTAATG,binding signal,VENTX [1],"11.7 upbm affinity estimate (log intensity, higher = more binding, comparable within an allelic series)"
same,binding signal,VENTX [2],"12.3 upbm affinity estimate (log intensity, higher = more binding, comparable within an allelic series)"
same,binding signal,VENTX [3],"11.6 upbm affinity estimate (log intensity, higher = more binding, comparable within an allelic series)"
same,binding signal,HOXA2 [9],"12.1 upbm affinity estimate (log intensity, higher = more binding, comparable within an allelic series)"
same,binding signal,HOXA2 [10],"13.2 upbm affinity estimate (log intensity, higher = more binding, comparable within an allelic series)"
same,binding signal,HOXA2 [11],"10.9 upbm affinity estimate (log intensity, higher = more binding, comparable within an allelic series)"
same,binding signal,HOXA2 [12],"12.1 upbm affinity estimate (log intensity, higher = more binding, comparable within an allelic series)"
CCAAATTA,binding signal,VENTX [1],"10.8 upbm affinity estimate (log intensity, higher = more binding, comparable within an allelic series)"
same,binding signal,VENTX [2],"11.4 upbm affinity estimate (log intensity, higher = more binding, comparable within an allelic series)"
same,binding signal,VENTX [3],"10.8 upbm affinity estimate (log intensity, higher = more binding, comparable within an allelic series)"
GCCCAGGC,binding signal,VENTX [1],"7.88 upbm affinity estimate (log intensity, higher = more binding, comparable within an allelic series)"
same,binding signal,VENTX [2],"7.61 upbm affinity estimate (log intensity, higher = more binding, comparable within an allelic series)"
same,binding signal,VENTX [3],"7.8 upbm affinity estimate (log intensity, higher = more binding, comparable within an allelic series)"
same,binding signal,HOXB6 [13],"8.91 upbm affinity estimate (log intensity, higher = more binding, comparable within an allelic series)"
same,binding signal,HOXA2 [9],"6.96 upbm affinity estimate (log intensity, higher = more binding, comparable within an allelic series)"
same,binding signal,ALX1 [14],"6.2 upbm affinity estimate (log intensity, higher = more binding, comparable within an allelic series)"
same,binding signal,ALX3 [15],"7.68 upbm affinity estimate (log intensity, higher = more binding, comparable within an allelic series)"
same,binding signal,HOXA2 [10],"10 upbm affinity estimate (log intensity, higher = more binding, comparable within an allelic series)"
same,binding signal,ALX1 [16],"6.3 upbm affinity estimate (log intensity, higher = more binding, comparable within an allelic series)"
same,binding signal,ALX3 [17],"7.31 upbm affinity estimate (log intensity, higher = more binding, comparable within an allelic series)"
same,binding signal,ALX3 [18],"7.59 upbm affinity estimate (log intensity, higher = more binding, comparable within an allelic series)"
same,binding signal,ALX3 [19],"7.69 upbm affinity estimate (log intensity, higher = more binding, comparable within an allelic series)"
same,binding signal,HOXA2 [11],"10.3 upbm affinity estimate (log intensity, higher = more binding, comparable within an allelic series)"
same,binding signal,ALX1 [20],"6.12 upbm affinity estimate (log intensity, higher = more binding, comparable within an allelic series)"
same,binding signal,ALX3 [21],"7.71 upbm affinity estimate (log intensity, higher = more binding, comparable within an allelic series)"
same,binding signal,HOXA2 [12],"7.01 upbm affinity estimate (log intensity, higher = more binding, comparable within an allelic series)"
same,binding signal,HOXB6 [22],"8.63 upbm affinity estimate (log intensity, higher = more binding, comparable within an allelic series)"
GCCGGCAC,binding signal,VENTX [1],"7.98 upbm affinity estimate (log intensity, higher = more binding, comparable within an allelic series)"
same,binding signal,VENTX [2],"7.91 upbm affinity estimate (log intensity, higher = more binding, comparable within an allelic series)"
same,binding signal,VENTX [3],"7.98 upbm affinity estimate (log intensity, higher = more binding, comparable within an allelic series)"
CCCATTAC,binding signal,VENTX [1],"11.4 upbm affinity estimate (log intensity, higher = more binding, comparable within an allelic series)"
same,binding signal,VENTX [2],"12.4 upbm affinity estimate (log intensity, higher = more binding, comparable within an allelic series)"
same,binding signal,VENTX [3],"11.2 upbm affinity estimate (log intensity, higher = more binding, comparable within an allelic series)"

# Source: PMC11006913
